Bioassay records: PubChem, PCMD
FXIIa single – inhibitors of human coagulation factor XIIa; P00748; purified human FXIIa, AMC substrate fluorescence, 2 h; inhibition, % at 10 µM; hit rate 0.2% among 33,000; AID 701; in the data active means inhibition above about 30%
FXIa single inh – blocks human coagulation factor XIa activity; P03951; purified human FXIa, fluorogenic AMC substrate cleavage; inhibition, % at 10 µM; hit rate 0.3% among 33,000;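 active means inhibition above 40% in the primary screen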
Of the large screens only hits and unclear results are named; the others gave an inactive call. A selection: hits, their analogues and other compounds. The true share with any hit is near 0.33%.

CCCc1nc2ccccc2c(=O)n1-c1ccc(OC)cc1	FXIa single inh 42
CN(C)CCc1nc2ccccc2c(=O)n1-c1ccccc1	none
COc1ccc(CCC(C)NCCc2ccccc2)cc1 (stereo not drawn)	none
CCN1CCN(CC(=O)c2c(C)n(Cc3ccccc3)c3ccc(OC)cc23)CC1	none
C[N+]1(C)[C@@H]2CC[C@H]1CC(OC(=O)C(CO)c1ccccc1)C2 (stereo partly drawn)	none
CCOC(=O)c1c(C)n(Cc2ccccc2)c2ccc(OCC(O)Cn3nc(C)cc3C)cc12 (stereo not drawn)	FXIa single inh 101
